Measured values published in PubChem BioAssay (EPA / NIEHS).
“And” between values parts separate entries of the source, which are not always exact repeats. Identical values can stand only once. Inconclusive results are not listed. The source made the active and inactive calls. The calls were made as follows: active = hit-call score of the fitted dose curve at least 0.9, where 1 is the maximum; inconclusive = response in the unintended direction; inactive = score below 0.9.

Target: Cellular tumor antigen p53 (Homo sapiens) (UniProt P04637)
Test: TOX21_p53_BLA_p3_ratio: Tox21 HCT-116 p53 Agonism Beta-lactamase Assay, Ratio, Phase 3 (AID 2283596)
Method in brief: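 Cells were seeded at 4000/well, rested 5 h at 37C, then dosed with DMSO compound solutions (217-fold dilution) for 16 h. CCF4-AM substrate was loaded for 2 h at room temperature, and the 460/530 nm emission ratio was fitted for gain of signal versus DMSO.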

Chain of Cellular tumor antigen p53 (Homo sapiens) (P04637 whole entry, looked up): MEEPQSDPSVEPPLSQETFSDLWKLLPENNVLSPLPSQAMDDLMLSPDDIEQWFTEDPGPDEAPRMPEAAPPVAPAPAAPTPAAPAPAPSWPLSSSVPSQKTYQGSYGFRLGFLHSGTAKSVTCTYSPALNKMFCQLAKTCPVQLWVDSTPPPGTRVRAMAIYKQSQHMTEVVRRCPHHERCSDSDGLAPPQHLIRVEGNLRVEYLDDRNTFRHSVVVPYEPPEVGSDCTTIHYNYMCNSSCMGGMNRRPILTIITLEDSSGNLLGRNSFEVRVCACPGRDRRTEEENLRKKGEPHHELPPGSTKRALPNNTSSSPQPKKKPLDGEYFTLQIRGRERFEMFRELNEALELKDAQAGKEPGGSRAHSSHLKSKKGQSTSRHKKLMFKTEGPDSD

Question: With `Clc1ccc([C@@H]2C[C@H]3CC[C@@H]2N3)cn1` as the molecule, how does the outcome read?
Answer: inactive

Question: With `CCCCC#N` as the molecule, how does the outcome read?
Answer: inactive

Question: Which AC50 does the source give for `Oc1cc(Cl)c(Cl)c(Cl)c1Cl` here?
Answer: 6.58 µM (active)

Question: Which outcome does the source give for `CC(=O)Nc1cc([As](=O)(O)O)ccc1O` here?
Answer: inactive

Question: For `CCOP(=O)(OCC)SCCSCC` (tested in a mixture with another compound), which outcome is on record?
Answer: inactive

Question: With `CC(C)CC(C)N` (stereo not given) as the molecule, how does the outcome read?
Answer: inactive

Question: With `CCCCCc1cc(O)c2c(c1)OC(C)(C)c1ccc(C)cc1-2` as the molecule, how does the AC50 read?
Answer: 34.4 µM (active)

Question: For `O=NN1CCN(N=O)CC1`, which outcome is on record?
Answer: inactive

Question: Which AC50 does the source give for `O=c1ccc2cc(O[C@@H]3O[C@H](CO)[C@@H](O)[C@H](O)[C@H]3O)c(O)cc2o1` here?
Answer: 12 µM (active)

Question: Which outcome does the source give for `NCC(O)c1ccc(O)cc1` (stereo not given) here?
Answer: inactive

Question: With `CN[C@H]1C[C@@H](N)[C@H](O)[C@@H](O[C@@H]2O[C@H](CO)[C@H](O)[C@@H]3OC4(O[C@H]23)O[C@H](C(N)CO)[C@H](O)[C@H](O)C4O)[C@@H]1O` (stereo not given in full) as the molecule, how does the outcome read?
Answer: inactive

Question: For `CCCCCCCCCCCCN=C(N)N`, which outcome is on record?
Answer: inactive

Question: With `C[C@]12CCC(=O)C[C@@H]1CC[C@@H]1[C@@H]2CC[C@@]2(C)[C@H]1CC[C@]2(C)O` as the molecule, how does the outcome read?
Answer: inactive

Question: Which outcome does the source give for `Clc1ccc(-c2ccc(Cl)c(Cl)c2Cl)c(Cl)c1Cl` here?
Answer: inactive

Question: With `Cc1ccccc1-n1c(C)nc2ccccc2c1=O` as the molecule, how does the outcome read?
Answer: inactive

Question: Which outcome does the source give for `CCC1(c2ccccc2)C(=O)NC(=O)NC1=O` here?
Answer: inactive

Question: Which outcome does the source give for `CC(C)(O)[C@@H]1[C@H]2OC(=O)[C@@H]1[C@]1(O)C[C@H]3O[C@]34C(=O)O[C@H]2[C@]14C` (tested in a mixture with another compound) here?
Answer: inactive

Question: For `C[C@@H]1CC[C@@]2(OC1)O[C@H]1[C@@H](O)[C@H]3[C@@H]4CC[C@H]5C[C@@H](O[C@@H]6O[C@H](CO)[C@H](O[C@@H]7O[C@H](CO)[C@@H](O)[C@H](O[C@@H]8OC[C@@H](O)[C@H](O)[C@H]8O)[C@H]7O[C@@H]7O[C@H](CO)[C@@H](O)[C@H](O[C@@H]8O[C@H](CO)[C@@H](O)[C@H](O)[C@H]8O)[C@H]7O)[C@H](O)[C@H]6O)[C@H](O)C[C@]5(C)[C@H]4CC[C@]3(C)[C@H]1[C@@H]2C`, which AC50 is on record?
Answer: 81.5 µM (active)

Question: With `CC(C)OC(=O)Cc1ccccc1` as the molecule, how does the outcome read?
Answer: inactive

Question: With `BrC(Br)C(Br)(Br)Br` as the molecule, how does the outcome read?
Answer: inactive

Question: For `O=[N+]([O-])c1ccc([As](=O)(O)O)cc1`, which outcome is on record?
Answer: inactive

Question: With `CCOC(=O)C1(c2ccccc2)CCN(CCC(C#N)(c2ccccc2)c2ccccc2)CC1` as the molecule, how does the AC50 read?
Answer: 41.6 µM (active) and 7.95 µM (active)

Question: With `CCCC(C)(COC(N)=O)COC(=O)NC(C)C` (stereo not given) as the molecule, how does the outcome read?
Answer: inactive

Question: For `C=CC[C@]1(O)CC[C@H]2[C@@H]3CCC4=CC(=O)CCC4=C3C=C[C@@]21C`, which outcome is on record?
Answer: inactive

Question: For `O=c1c2ccccc2[se]n1-c1ccccc1`, which outcome is on record?
Answer: inactive

Question: With `COc1cccc2c1cc([N+](=O)[O-])c1c(C(=O)O)cc3c(c12)OCO3` as the molecule, how does the AC50 read?
Answer: 6.78 µM (active)

Question: For `CCN(CC)CCO[C@H]1CC[C@@]2(C)C(=CC[C@@H]3[C@@H]2CC[C@]2(C)C(=O)CC[C@@H]32)C1`, which outcome is on record?
Answer: inactive

Question: With `C[C@]12C[C@H]3S[C@H]3C[C@@H]1CC[C@@H]1[C@@H]2CC[C@]2(C)[C@@H](O)CC[C@@H]12` as the molecule, how does the outcome read?
Answer: inactive

Question: With `Nc1ccccc1C(=O)OCC=Cc1ccccc1` as the molecule, how does the outcome read?
Answer: inactive

Question: With `Nc1c(Br)cc([N+](=O)[O-])cc1[N+](=O)[O-]` as the molecule, how does the outcome read?
Answer: inactive

Question: For `CNC(=O)ON=C(CSC)C(C)(C)C`, which outcome is on record?
Answer: inactive

Question: For `O=c1oc2ccccc2c(O)c1Cc1c(O)c2ccccc2oc1=O`, which AC50 is on record?
Answer: 1.07 µM (active)

Question: With `BrCCc1ccccc1` as the molecule, how does the outcome read?
Answer: inactive

Question: Which outcome does the source give for `Oc1cc(Cl)cc(Cl)c1` here?
Answer: inactive

Question: For `CC(C)CON=O`, which outcome is on record?
Answer: inactive

Question: With `N=C(N)[Se]` as the molecule, how does the outcome read?
Answer: inactive

Question: With `c1ccc2c(c1)cc1ccc3cccc4ccc2c1c34` as the molecule, how does the AC50 read?
Answer: 4.14 µM (active)

Question: For `CCC[CH2][Sn]([CH2]CCC)([CH2]CCC)[O][Sn]([CH2]CCC)([CH2]CCC)[CH2]CCC`, which AC50 is on record?
Answer: 0.348 µM (active)

Question: Which outcome does the source give for `O=C(O)/C=C\C(=O)O` here?
Answer: inactive

Question: Which AC50 does the source give for `Cc1cc(C(C)(C)c2cc(C)c(O)c(C)c2)cc(C)c1O` here?
Answer: 18.8 µM (active)

Test system: not listed separately
Test: TOX21_p53_BLA_p4_viability: Viability Assessment in the Tox21 HCT-116 p53 Agonism Beta-lactamase Assay, Phase 4 (AID 2283597);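 also: hits lower the luminescence signal meaning cytotoxicity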
Method in brief: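 Readout: ATP luminescence (CellTiter-Glo), measured 30 min after reagent addition at RT. The reagent followed a 2 h CCF4-AM incubation, and the cells had been exposed to compound for 16 h at 37C.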

Question: Which outcome does the source give for `Clc1ccc([C@@H]2C[C@H]3CC[C@@H]2N3)cn1` here?
Answer: inactive

Question: With `CCCCC#N` as the molecule, how does the outcome read?
Answer: inactive

Question: Which outcome does the source give for `Oc1cc(Cl)c(Cl)c(Cl)c1Cl` here?
Answer: inactive

Question: With `CC(=O)Nc1cc([As](=O)(O)O)ccc1O` as the molecule, how does the outcome read?
Answer: inactive

Question: Which outcome does the source give for `CCOP(=O)(OCC)SCCSCC` (tested in a mixture with another compound) here?
Answer: inactive

Question: Which outcome does the source give for `CC(C)CC(C)N` (stereo not given) here?
Answer: inactive

Question: For `CCCCCc1cc(O)c2c(c1)OC(C)(C)c1ccc(C)cc1-2`, which AC50 is on record?
Answer: 14.9 µM (active)

Question: For `O=NN1CCN(N=O)CC1`, which outcome is on record?
Answer: inactive

Question: With `O=c1ccc2cc(O[C@@H]3O[C@H](CO)[C@@H](O)[C@H](O)[C@H]3O)c(O)cc2o1` as the molecule, how does the outcome read?
Answer: inactive

Question: For `NCC(O)c1ccc(O)cc1` (stereo not given), which outcome is on record?
Answer: inactive

Question: Which outcome does the source give for `CN[C@H]1C[C@@H](N)[C@H](O)[C@@H](O[C@@H]2O[C@H](CO)[C@H](O)[C@@H]3OC4(O[C@H]23)O[C@H](C(N)CO)[C@H](O)[C@H](O)C4O)[C@@H]1O` (stereo not given in full) here?
Answer: inactive

Question: With `CCCCCCCCCCCCN=C(N)N` as the molecule, how does the outcome read?
Answer: inactive

Question: With `C[C@]12CCC(=O)C[C@@H]1CC[C@@H]1[C@@H]2CC[C@@]2(C)[C@H]1CC[C@]2(C)O` as the molecule, how does the outcome read?
Answer: inactive

Question: For `Clc1ccc(-c2ccc(Cl)c(Cl)c2Cl)c(Cl)c1Cl`, which outcome is on record?
Answer: inactive

Question: For `Cc1ccccc1-n1c(C)nc2ccccc2c1=O`, which outcome is on record?
Answer: inactive

Question: Which outcome does the source give for `CCC1(c2ccccc2)C(=O)NC(=O)NC1=O` here?
Answer: inactive

Question: Which outcome does the source give for `CC(C)(O)[C@@H]1[C@H]2OC(=O)[C@@H]1[C@]1(O)C[C@H]3O[C@]34C(=O)O[C@H]2[C@]14C` (tested in a mixture with another compound) here?
Answer: inactive

Question: With `C[C@@H]1CC[C@@]2(OC1)O[C@H]1[C@@H](O)[C@H]3[C@@H]4CC[C@H]5C[C@@H](O[C@@H]6O[C@H](CO)[C@H](O[C@@H]7O[C@H](CO)[C@@H](O)[C@H](O[C@@H]8OC[C@@H](O)[C@H](O)[C@H]8O)[C@H]7O[C@@H]7O[C@H](CO)[C@@H](O)[C@H](O[C@@H]8O[C@H](CO)[C@@H](O)[C@H](O)[C@H]8O)[C@H]7O)[C@H](O)[C@H]6O)[C@H](O)C[C@]5(C)[C@H]4CC[C@]3(C)[C@H]1[C@@H]2C` as the molecule, how does the AC50 read?
Answer: 18.7 µM (active)

Question: For `CC(C)OC(=O)Cc1ccccc1`, which outcome is on record?
Answer: inactive

Question: Which outcome does the source give for `BrC(Br)C(Br)(Br)Br` here?
Answer: inactive

Question: Which outcome does the source give for `O=[N+]([O-])c1ccc([As](=O)(O)O)cc1` here?
Answer: inactive

Question: With `CCOC(=O)C1(c2ccccc2)CCN(CCC(C#N)(c2ccccc2)c2ccccc2)CC1` as the molecule, how does the outcome read?
Answer: inactive

Question: For `CCCC(C)(COC(N)=O)COC(=O)NC(C)C` (stereo not given), which outcome is on record?
Answer: inactive

Question: Which outcome does the source give for `C=CC[C@]1(O)CC[C@H]2[C@@H]3CCC4=CC(=O)CCC4=C3C=C[C@@]21C` here?
Answer: inactive

Question: With `O=c1c2ccccc2[se]n1-c1ccccc1` as the molecule, how does the outcome read?
Answer: inactive

Question: For `COc1cccc2c1cc([N+](=O)[O-])c1c(C(=O)O)cc3c(c12)OCO3`, which outcome is on record?
Answer: inactive

Question: For `CCN(CC)CCO[C@H]1CC[C@@]2(C)C(=CC[C@@H]3[C@@H]2CC[C@]2(C)C(=O)CC[C@@H]32)C1`, which outcome is on record?
Answer: inactive

Question: Which outcome does the source give for `C[C@]12C[C@H]3S[C@H]3C[C@@H]1CC[C@@H]1[C@@H]2CC[C@]2(C)[C@@H](O)CC[C@@H]12` here?
Answer: inactive

Question: For `Nc1ccccc1C(=O)OCC=Cc1ccccc1`, which outcome is on record?
Answer: inactive

Question: Which outcome does the source give for `Nc1c(Br)cc([N+](=O)[O-])cc1[N+](=O)[O-]` here?
Answer: inactive

Question: With `CNC(=O)ON=C(CSC)C(C)(C)C` as the molecule, how does the outcome read?
Answer: inactive

Question: Which AC50 does the source give for `O=c1oc2ccccc2c(O)c1Cc1c(O)c2ccccc2oc1=O` here?
Answer: 3.3 µM (active)

Question: Which outcome does the source give for `BrCCc1ccccc1` here?
Answer: inactive

Question: For `Oc1cc(Cl)cc(Cl)c1`, which outcome is on record?
Answer: inactive

Question: Which outcome does the source give for `CC(C)CON=O` here?
Answer: inactive

Question: Which outcome does the source give for `N=C(N)[Se]` here?
Answer: inactive

Question: For `c1ccc2c(c1)cc1ccc3cccc4ccc2c1c34`, which outcome is on record?
Answer: inactive

Question: Which AC50 does the source give for `CCC[CH2][Sn]([CH2]CCC)([CH2]CCC)[O][Sn]([CH2]CCC)([CH2]CCC)[CH2]CCC` here?
Answer: 0.668 µM (active)

Question: With `O=C(O)/C=C\C(=O)O` as the molecule, how does the outcome read?
Answer: inactive

Question: For `Cc1cc(C(C)(C)c2cc(C)c(O)c(C)c2)cc(C)c1O`, which AC50 is on record?
Answer: 57.2 µM (active)
